This is part of a sample that, as a whole, favours compounds with a hit. Of some 79,000 tested, about 15% had one in any assay. Calls of active or inactive are those of the source. Rule as the data show it: active = growth inhibition above about 70%; inactive = the rest.
How the values were obtained:
[1] = NCI Yeast Anticancer Drug Screen. Data for the rad50 strain (AID 155);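 also: 0% = growth of vehicle-only cultures of the same strain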; conditions: S. cerevisiae rad50 strain growth inhibition, active compounds read high
In short: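 Growth of the mutant yeast was measured after compound exposure and referenced to vehicle-treated cultures.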

[2] = NCI Yeast Anticancer Drug Screen. Data for the mec2-1 strain (AID 157); conditions: S. cerevisiae mec2-1 strain, active compounds read high
In short: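 Cells of the genetically defined mec2-1 yeast strain are incubated with test compound. Inhibition of growth is calculated against vehicle-treated controls.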

[3] = NCI Yeast Anticancer Drug Screen. Data for the sgs1 mgt1 strain (AID 161);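 also: 0% = growth of cultures given vehicle only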; conditions: S. cerevisiae sgs1 mgt1 strain, active compounds read high
In short: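 Read-out: growth inhibition vs vehicle controls. Cells: mutant yeast strain deficient in DNA damage repair.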

[4] = NCI Yeast Anticancer Drug Screen. Data for the cln2 rad14 strain (AID 165);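 also: 0% = growth equal to vehicle treated cultures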; conditions: S. cerevisiae cln2 rad14 strain, active compounds read high
In short: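 The screen exposed genetically defined yeast (cln2 rad14) to test compounds and scored growth inhibition relative to vehicle-treated controls.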

[5] = NCI Yeast Anticancer Drug Screen. Data for the bub3 strain (AID 167); conditions: S. cerevisiae bub3 mutant strain, active compounds read high
In short: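 Whole-cell yeast assay. The mutant strain was incubated with compounds, and growth inhibition was determined by comparison with vehicle-treated cells.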

[6] = NCI Yeast Anticancer Drug Screen. Data for the mlh1 rad18 strain (AID 175); conditions: S. cerevisiae mlh1 rad18 strain growth inhibition, active compounds read high
In short: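 Compound-treated yeast growth, normalised to vehicle controls. Strain bears defined DNA repair mutations.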

[7] = at 5.0 µM (retest, dose inferred, filed as 0.5)
[8] = at 50.0 µM (retest, dose inferred, filed as 5.0)

Measured: growth inhibition

CC(C)(C)C1CCC2c3c([nH]c4ccccc34)C3C(=O)N(c4ccc(C(=O)O)cc4)C(=O)C3C2C1 (stereo not given)
active: [1]; [7] 98% | [1]; [8] 98% | [1]; at 50.0 µM 96.3% | [2]; [7] 99% | [2]; [8] 99% | [2]; at 50.0 µM 99.2% | [3]; [7] 99% | [3]; [8] 99% | [3]; at 50.0 µM 98.5% | [4]; [7] 89% | [4]; [8] 98% | [4]; at 50.0 µM 99.4% | [5]; [7] 74% | [5]; [8] 99% | [5]; at 50.0 µM 99.3% | [6]; [7] 97% | [6]; [8] 99% | [6]; at 50.0 µM 98.8%

CC(c1ccccc1)C(C(=O)O)(c1ccccc1)c1ccccc1 (stereo not given)
active: [1]; [7] 80% | [1]; at 50.0 µM 99.4% | [2]; [7] 76% | [2]; at 50.0 µM 99.3% | [3]; at 50.0 µM 99.7% | [4]; [7] 81% | [4]; at 50.0 µM 99.3% | [5]; [7] 76% | [5]; at 50.0 µM 99.5% | [6]; [7] 84% | [6]; at 50.0 µM 99.3%
inactive: [1]; [8] 4% | [2]; [8] 7% | [3]; [7] 61% | [3]; [8] 26% | [4]; [8] 12% | [5]; [8] -3% | [6]; [8] 8%

Cc1ccc(N=Nc2sc(N)nc2C)cc1C
inactive: [1]; [7] -154% | [1]; [8] -57% | [1]; at 50.0 µM 64% | [2]; [7] -51% | [2]; [8] -30% | [2]; at 50.0 µM 35.8% | [3]; [7] -65% | [3]; [8] -45% | [3]; at 50.0 µM 14.1% | [4]; [7] -58% | [4]; [8] -47% | [4]; at 50.0 µM 30.1% | [5]; [7] -62% | [5]; [8] -12% | [6]; [7] -125% | [6]; [8] -52%
active: [5]; at 50.0 µM 87.9% | [6]; at 50.0 µM 85.4%

Oc1c(Cl)cc(C(c2cc(Cl)c(O)c(Cl)c2)C(c2cc(Cl)c(O)c(Cl)c2)c2cc(Cl)c(O)c(Cl)c2)cc1Cl
inactive: [3]; at 50.0 µM 42.8%
active: [1]; [7] 99% | [1]; [8] 98% | [1]; at 50.0 µM 92.5% | [2]; [7] 99% | [2]; [8] 98% | [2]; at 50.0 µM 95.8% | [3]; [7] 99% | [3]; [8] 98% | [4]; [7] 98% | [4]; [8] 98% | [4]; at 50.0 µM 92% | [5]; [7] 99% | [5]; [8] 98% | [5]; at 50.0 µM 93.9% | [6]; [7] 99% | [6]; [8] 98% | [6]; at 50.0 µM 96.8%

N#Cc1c([N+](=O)[O-])cc(C(F)(F)F)cc1[N+](=O)[O-]
active: [1]; [7] 92% | [1]; [8] 99% | [1]; at 50.0 µM 99.5% | [2]; [8] 100% | [2]; at 50.0 µM 99.6% | [3]; [8] 100% | [3]; at 50.0 µM 99.5% | [4]; [7] 82% | [4]; [8] 99% | [4]; at 50.0 µM 99.2% | [5]; [7] 92% | [5]; [8] 100% | [5]; at 50.0 µM 99% | [6]; [7] 92% | [6]; [8] 99% | [6]; at 50.0 µM 99.3%
inactive: [2]; [7] 63% | [3]; [7] 68%

O=c1c2ccccc2c2ccccc2c(=O)n1-c1cc2c3ccccc3ccc2c2ccccc12
inactive: [1]; [7] 12% | [1]; [8] 16% | [1]; at 50.0 µM -16.2% | [2]; [7] -11% | [2]; [8] 9% | [2]; at 50.0 µM -12.8% | [3]; [7] -4% | [3]; [8] 9% | [3]; at 50.0 µM -2.4% | [4]; [7] -11% | [4]; [8] -10% | [4]; at 50.0 µM 68.2% | [5]; [7] -12% | [5]; [8] -5% | [5]; at 50.0 µM -66.5% | [6]; [7] 5% | [6]; [8] 9% | [6]; at 50.0 µM 37.8%

C1=C(c2ccccc2)C(c2ccccc2)C(c2ccccc2)C/C1=N/OCCN1CCCC1 (stereo not given)
active: [1]; [8] 99% | [1]; at 50.0 µM 99% | [2]; [8] 99% | [2]; at 50.0 µM 99.6% | [3]; [8] 100% | [3]; at 50.0 µM 99.6% | [4]; [8] 98% | [5]; [8] 99% | [5]; at 50.0 µM 99.2% | [6]; [7] 78% | [6]; [8] 99% | [6]; at 50.0 µM 97.7%
inactive: [1]; [7] 30% | [2]; [7] 55% | [3]; [7] 17% | [4]; [7] -9% | [4]; at 50.0 µM 55.1% | [5]; [7] 39%

CCCCCCCCCCCCNc1ccccn1
inactive: [1]; [7] -3% | [1]; at 50.0 µM 18.4% | [2]; [7] 25% | [2]; at 50.0 µM 21.2% | [3]; [7] 42% | [3]; at 50.0 µM 69.8% | [4]; [7] 6% | [4]; at 50.0 µM 56% | [5]; [7] 29% | [5]; at 50.0 µM 48% | [6]; [7] 37%
active: [1]; [8] 98% | [2]; [8] 99% | [3]; [8] 99% | [4]; [8] 99% | [5]; [8] 99% | [6]; [8] 99% | [6]; at 50.0 µM 80.8%

O=C1OC(c2ccc(O)cc2)Sc2ccccc21 (stereo not given)
inactive: [1]; [7] 6% | [1]; [8] 66% | [2]; [7] 38% | [3]; [7] -43% | [3]; [8] 40% | [3]; at 50.0 µM 49.8% | [4]; [7] 3% | [4]; [8] 24% | [4]; at 50.0 µM -22.5% | [5]; [7] -1% | [5]; [8] 29% | [5]; at 50.0 µM 3.9% | [6]; [7] 8% | [6]; [8] 56% | [6]; at 50.0 µM 40%
active: [1]; at 50.0 µM 81.1% | [2]; [8] 83% | [2]; at 50.0 µM 74.2%

CN(C)Cc1cc(N=Nc2ccc(Cl)c(Cl)c2)ccc1O
inactive: [1]; [7] -16% | [1]; [8] 46% | [2]; [7] -11% | [2]; [8] 31% | [2]; at 50.0 µM 64.4% | [3]; [7] -20% | [3]; [8] 44% | [4]; [7] -31% | [4]; [8] 34% | [5]; [7] -33% | [5]; [8] 40% | [6]; [7] 0% | [6]; [8] 56%
active: [1]; at 50.0 µM 86.5% | [3]; at 50.0 µM 82.7% | [4]; at 50.0 µM 71.8% | [5]; at 50.0 µM 88.5% | [6]; at 50.0 µM 84.7%

From PubChem BioAssay (NCI)
